# Screens from PubChem.
# Compounds with a hit are over-represented: about 3.2% of the library has one in this group of screens.
# RGS12 GoLoco inh: RGS12 GoLoco-Gai1 interaction inhibition | 230,000 compounds, 0.44% hits | Potency, µM (top dose mostly 61.6 µM), for the others: top-dose activity, negative = inhibition, usual class: inhibitors | Gai1:RGS12 GoLoco peptide FP, rhodamine, 10 min; active means well fitted inhibition curve with a large enough effect, not every such curve was filed as active; inactive means no such curve, though single readings can be large or run the other way; further: nearly all actives have a fitted effect of over 30% in size
# Tau FP inhib: inhibitors of human tau fibril formation; P10636; K18 P301L tau heparin fibrillization, Alexa594 FP, 6 h; Potency, µM (series often up to 57.7 µM), without a hit: top-dose activity, negative = inhibition, usual class: inhibitors; 280,000 compounds, 0.39% hits; AID 1468; further: nearly all actives have a fitted effect of over 55% in size
# Target sequence (P10636 561-689 P618L limits assumed): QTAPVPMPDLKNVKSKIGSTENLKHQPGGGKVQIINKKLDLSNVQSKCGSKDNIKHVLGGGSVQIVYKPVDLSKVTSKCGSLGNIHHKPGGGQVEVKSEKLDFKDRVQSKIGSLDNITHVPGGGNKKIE
#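 FP of Alexa 594-tau after heparin (20 uM) induction. Substrate: human K18 P301L, 15 uM unlabeled, 0.24 uM labeled. Buffer 100 mM sodium acetate pH 7. 6 hr, 37 C.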
# Tau fluor counter: counter-screen for tau fibril formation inhibitors; tau K18 P301L Alexa594 fluorescence, heparin fibrillization; Potency, µM (series often up to 57.7 µM), for the others: top-dose activity change, negative = decrease; 280,000 compounds, 0.93% hits; AID 1463; further: nearly all actives have a fitted effect of over 55% in size
#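 Human tau K18 P301L (15 uM unlabeled, 0.24 uM Alexa 594-labeled) in 100 mM sodium acetate pH 7 with 20 uM heparin, 6 hr at 37 C. ThT 30 uM added, 1 hr ambient; Alexa 594 FP and total fluorescence read at 555/632 nm.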
# TR SRC2 fluor cs: counter-screen for TRb-SRC2 inhibitors: fluorescence interference | TRb/SRC2 Texas Red total fluorescence interference | Potency, µM (highest dose often 106 µM), inactives show at the highest dose fluorescence change, negative = quenching | 280,000 compounds, 0.29% hits; active means well fitted curve in either direction with a large enough effect; inconclusive means small, poorly fitted or top-dose-only effect
#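 Human TRb ligand-binding domain at 0.6 uM with 20 nM Texas Red SRC2 peptide in Tris buffer containing 1 uM T3 and 5% DMSO, incubated with compound 5 h at ambient temperature. Total fluorescence (555/632 nm) calculated as parallel + 2 × perpendicular.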
# TRb SRC2 PPI: inhibitors of human thyroid hormone receptor beta-SRC2 interaction. TRbeta-SRC2 peptide binding, fluorescence polarization; receptor liganded with 1 µM T3. 280,000 compounds, 0.065% hits. P10828. Potency, µM (doses to about 106 µM), without a hit: top-dose activity change, negative = inhibition, hits mostly inhibitors;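 further: plate controls were bound peptide for no effect and peptide without receptor for full effect; nearly all actives have a fitted effect of over 50% in size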
# Target sequence (P10828 whole entry, looked up): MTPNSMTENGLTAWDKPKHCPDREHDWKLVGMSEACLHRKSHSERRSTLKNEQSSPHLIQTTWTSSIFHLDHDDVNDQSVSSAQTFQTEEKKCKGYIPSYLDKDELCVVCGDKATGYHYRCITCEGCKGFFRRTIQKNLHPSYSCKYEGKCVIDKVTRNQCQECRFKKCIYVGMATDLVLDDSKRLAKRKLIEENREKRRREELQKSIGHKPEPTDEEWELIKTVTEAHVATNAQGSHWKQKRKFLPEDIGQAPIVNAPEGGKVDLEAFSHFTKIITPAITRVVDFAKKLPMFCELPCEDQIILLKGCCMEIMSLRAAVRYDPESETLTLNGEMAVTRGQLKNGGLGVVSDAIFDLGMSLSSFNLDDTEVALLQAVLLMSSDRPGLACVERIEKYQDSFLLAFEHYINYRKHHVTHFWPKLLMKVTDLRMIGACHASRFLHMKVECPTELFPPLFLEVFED
#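 Compounds were added to 0.6 uM TRb ligand-binding domain and 20 nM Texas Red-labeled SRC2 peptide in Tris buffer containing 1 uM T3, incubated 5 hr at ambient temperature, then read by fluorescence polarization.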
# Tau fibril ThT: blocks human tau fibril formation measured by thioflavin T | recombinant tau K18 P301L (four-repeat tau fragment), heparin-induced fibrillization, ThT fluorescence | P10636 | Potency, µM (titrated, usually from 57.4 µM), for the others: at the top dose activity, negative = inhibition, usual class: inhibitors | AID 1460 | 270,000 compounds, 2.1% hits; further: nearly all actives have a fitted effect of over 55% in size
#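 Tau K18 P301L fragment (15 uM unlabeled plus 0.24 uM Alexa 594-labeled) in 100 mM sodium acetate pH 7 with compound, fibrillization induced by 20 uM heparin for 6 hr at 37 C. Thioflavin T (30 uM) added, fluorescence read after 1 hr (ex 450, em 510 nm).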
# Numbers without * were called inactive; ? = inconclusive; / = not tested or not shown; [ ] = remark or other dose. Unless noted, the call rests on the fitted dose curve; in most records, active means well fitted curve in the direction sought with a large enough effect; inconclusive means small, poorly fitted or top-dose-only effect, or another doubt; inactive means no such curve, though single readings can be large; an effect the other way counts as inactive or inconclusive. Unless noted, on the % scale 0 is the no-effect control and ±100 the full control effect; potency means the concentration at half of the fitted maximal effect.
SMILES,RGS12 GoLoco inh,Tau FP inhib,Tau fluor counter,TR SRC2 fluor cs,TRb SRC2 PPI,Tau fibril ThT
COc1cc(/C=N/NC(=O)/C(=C\c2ccc([N+](=O)[O-])cc2)NC(=O)c2ccccc2)cc(OC)c1O,-7%,15%,?,-4%,-8%,28µM*
CCCN(CCC)S(=O)(=O)c1ccc(C(=O)Nc2cccc(-c3nc4ccccc4[nH]3)c2)cc1,/,25µM*,?,-5%,2%,15%
C=CC1=C(C)C2=Cc3c(C=C)c(C)c4[n]3[Sn+2][n]3c(c(C)c(CCC(=O)O)c3=CC3=NC(=C4)C(C)=C3CCC(=O)O)=CC1=N2,1.4µM*,18µM*,-12%,?,13µM*,?
Cc1cc2oc(C(=O)Nc3ccc(S(=O)(=O)N4CCCCCC4)cc3)cc(=O)c2cc1C,/,0%,-15%,-17%,4%,-5%
CCCN(CCC)C(=O)CSc1nnc2cc(C)c3cc(C)cc(C)c3n12,/,-5%,-8%,-10%,-4%,-6%
Clc1ccccc1-c1nccc(NCCN2CCOCC2)n1,2%,/,/,/,/,/
O=C(NC1CCCCC1)c1c[nH]c2ccc(S(=O)(=O)Nc3ccccc3F)cc2c1=O,/,28µM*,?,1%,0%,-11%
COc1cc(C(=O)OCC(=O)c2c[nH]c3ccccc23)ccc1OCC(=O)N1CCOCC1,-20%,0%,?,-8%,-4%,?
O=C(CSc1n[nH]c(=O)[nH]c1=O)Nc1ccc2c(c1)C(=O)c1ccccc1C2=O,-10%,15%,13µM*[quencher],-11%,4%,10µM*
C(=N\Nc1nncc2ccccc12)/c1ccccc1,2%,-4%,-7%,-2%,2%,?
COc1cc(Cl)c(NC(=O)CN(C)S(=O)(=O)c2ccc3[nH]c4c(c3c2)CCCC4)c(OC)c1,/,8%,?,3%,-3%,-7%
c1cc(NNc2cccc(-c3nn[nH]n3)c2)cc(-c2nn[nH]n2)c1,1%[14.2 µM],/,/,/,/,/
CCOc1ccc(N2C(=O)S/C(=C\c3ccc(O)c(OC)c3)C2=O)cc1,4%,-4%,?,-2%,-7%,?
CCc1nnc(N/N=C/c2ccc(-c3ccc([N+](=O)[O-])cc3)o2)n1N,28%,?,?,-3%,6%,1.8µM*
CCCCc1nn2c(=O)cc(COC(=O)c3ccc(NC(=O)c4cccc(OC)c4)cc3)nc2s1,/,2%,-2%,1%,3%,-4%
O=[N+]([O-])c1ccc(/C=C2\CCC(C3=CCCC3)=C2N2CCOCC2)cc1,-9%,?,?,1%,2%,16µM*
O=[N+]([O-])c1ccc(N/N=C/c2cn(-c3ccccc3)nc2-c2ccccc2)cc1,148%,7%,7.9µM*[quencher],0%,3%,7.9µM*
COC(=O)c1cnc(N2CCN(c3ccc(OC)cc3)CC2)c2ccccc12,/,-5%,?,1%,-11%,11µM*
O=[N+]([O-])c1ccc2c(c1)S(=O)(=O)C=C2,/,/,/,-5%,-23%,/
COC(=O)[C@H](C)NC(=O)[C@@H](C)CO,/,1%[11.6 µM],-1%[11.6 µM],-4%[11.2 µM],3%[11.2 µM],-3%[11.5 µM]
COc1ccc(CNC(=O)CN2C(=O)c3cccnc3Oc3ccc(C)cc32)cc1,/,-7%,1%,20µM*[quencher],-22%,2%
Oc1ccc(-c2nc3c4c(ncn3n2)-c2ccccc2CC42CCCC2)cc1,-7%,22µM*,?,0%,1%,5%
CCCCOC(=O)c1c(C)oc2ccc(NS(=O)(=O)c3ccc4c5c(cccc35)C(=O)N4)cc12,12%,-2%,16µM*[quencher],-5%,-5%,?
O=C(N/N=C1\C/C(=N\NC(=O)c2ccncc2)c2ccccc21)c1ccncc1,27%,?,?,-4%,12%,10µM*
CCCS(=O)(=O)c1nc(S(=O)(=O)c2ccc(C)cc2)c(NCC(C)C)s1,/,5%,-20%,-1%,-4%,-5%
SMILES,RGS12 GoLoco inh,Tau FP inhib,Tau fluor counter,TR SRC2 fluor cs,TRb SRC2 PPI,Tau fibril ThT
Cc1cc2cc(C(c3nnnn3Cc3ccco3)N3CCCCC3)c(=O)[nH]c2cc1C (configuration not stated),27%,8%,-21%,1%,-8%,?
CC(C)(C)NC(=S)N/N=C\c1ccc(-c2ccc([N+](=O)[O-])cc2)o1,20%,12%,?,-3%,-2%,7.1µM*
Brc1ccc(/C=N/Nc2ccccc2)cc1,-2%,11%,20µM*[quencher],-2%,-6%,?
CC(C)NC(=O)c1ccc(-n2c(-c3ccccc3)cc3c2CCCCC3)cc1,/,13µM*,?,1%,1%,9%
c1c[nH]c(CN2CCOCC2)n1,1%[14.2 µM],/,/,/,/,/
CC(C)C(=O)Cc1ccc2ccccc2n1,12%[14.2 µM],/,/,/,/,/
CCOc1ccccc1CNC(=O)CCC(=O)N1CCSc2ccccc21,/,-3%,-13%,1%,-7%,-9%
CCOC(=O)C1=C(C)OC(N)=C(C#N)C1c1cc2c(cc1[N+](=O)[O-])OCO2 (configuration not stated),-37%,?,?,-3%,-8%,28µM*
Cc1nc(C)c(C(=O)Nc2ncc([N+](=O)[O-])s2)o1,15%,?,-23%,-10%,2%,25µM*
CCOC(=O)c1cc2c(ccn2C)n1CC(=O)N(C)C,0%,2%,-1%,-6%,-3%,0%
COc1ccc(/C=C2\SC(c3ccc(C)cc3)=NC2=O)cc1OC,103%,?,?,-3%,-1%,11µM*
C=CCc1cccc(CNc2nc3ccccc3n2CC)c1O,-6%,14%,18µM*[quencher],-2%,-18%,-17%
O=C(N/N=C/c1cccc([N+](=O)[O-])c1)c1nc2ccccc2c(=O)[nH]1,-1%,7%,1%,2%,-2%,-2%
CCN1C(=O)C2(C(C#N)=C(N)Oc3c2c(C)nn3-c2ccccc2)c2ccccc21 (configuration not stated),4%,?,?,-5%,-7%,16µM*
O=C(CSc1nnc(CNc2ccccc2)o1)N1CCc2ccccc21,7%,2%,-6%,0%,-8%,-6%
COc1ccc(Nc2sc(C(=O)Nc3cccc(Cl)c3)c(N)c2C(=O)Nc2ccccc2OC)cc1,9%,14%,11µM*[quencher],0%,-4%,?
Cc1ccc(Sc2ccc(/C=C3/C(=O)NN(c4ccccc4)C3=O)o2)cc1,6%,-13%,?,-1%,-5%,13µM*
COc1ccc(CNc2ncnc3c2[nH]c2cc(OC)c(OC)cc23)cc1,15%,?,10µM*[quencher],-4%,-5%,?
Cc1ccccc1OCC(=O)N/N=C/c1cccc(Oc2ccc([N+](=O)[O-])cc2[N+](=O)[O-])c1,2%,-6%,6.3µM*[quencher],2%,-11%,?
